An excerpt weighted towards active compounds, which were near 4.1% of everything screened.
DAX1 inh-1 = DAX1 (NR0B1) inhibition, primary screen. HEK293T StAR-luciferase reporter, SF-1/DAX-1 repression relief. inhibition, % at 6.8 µM. hit rate 1.1% among 370,000. AID 652010;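 active = inhibition above the mean over all tested compounds plus 3 SD, cut at about 3.6% in these data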;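 note: higher inhibition means more luminescence from relief of DAX-1 repression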
ssDAF12 agonist = activators of S. stercoralis DAF-12 nuclear receptor. AID 652126. hit rate 1% among 370,000. activation, % at 6.8 µM. HEK293 ssDAF-12/GRIP1 lit1-tk-luc reporter, luminescence; % of 3 µM dafachronic acid response;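 active = activation above the mean over all tested compounds plus 3 SD, cut at about 0.9% in these data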
hcDAF-12 act = H. contortus DAF-12 activation, primary screen; HEK293 hcDAF-12 lit1-tk-luc reporter, luminescence; 0% DMSO, 100% Δ7-dafachronic acid; activation, % at 6.8 µM; hit rate 1.4% among 370,000; AID 652067;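 active = activation above the mean of all tested compounds plus 3 SD, cut at about 5.5% in these data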
DAX1 inh-2 = inhibitors of human orphan nuclear receptor DAX1 (NR0B1); hit rate 0.99% among 340,000; HEK293 Gal4-DAX1 luciferase reporter, luminescence; P51843; inhibition, % at 6.75 µM;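 active = inhibition above the mean over all tested compounds plus 3 SD, cut at about 4.2% in these data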;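 note: inhibition shows as a rise in luminescence from relieved DAX1 repression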
Target sequence (P51843 207-470 limits assumed): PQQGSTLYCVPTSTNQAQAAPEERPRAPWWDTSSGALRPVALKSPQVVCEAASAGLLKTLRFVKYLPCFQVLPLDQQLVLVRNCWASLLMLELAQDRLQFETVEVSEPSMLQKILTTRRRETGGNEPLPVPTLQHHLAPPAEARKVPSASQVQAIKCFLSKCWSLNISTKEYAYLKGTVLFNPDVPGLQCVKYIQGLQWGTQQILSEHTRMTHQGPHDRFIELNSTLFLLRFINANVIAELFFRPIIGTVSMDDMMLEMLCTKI
hgDAF12 agonist = hgDAF-12 agonism, primary luciferase screen. activation, % at 6.8 µM. AID 687014. HEK293 GAL4-hgDAF12 UAS-luciferase reporter, agonist luminescence; normalized to butyrate control. hit rate 1.8% among 370,000;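 active = activation above a cutoff set at the mean of all screened compounds plus 3 SD, cut at about 10% in these data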
LXRb hcDAF ctr = LXR-beta agonism as hcDAF-12 counter-screen; shares compounds with hcDAF-12 act; HEK293 Gal4-LXR tk-luc reporter, luminescence, 24 h; normalized: DMSO 0%, positive control 100%; activation, % at 6.8 µM; 3,400 tested, under 10 active;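 active = mean percent activation of the reporter above a cutoff set as the average over tested compounds plus their standard deviation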
hcDAF12 conf = hcDAF-12 agonism, confirmation assay; shares compounds with hcDAF-12 act; HEK293 hcDAF-12 lit1-tk-luc reporter, luminescence; % of Δ7-dafachronic acid response; activation, % at 6.8 µM; hit rate 61% among 3,400;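 active = mean activation across triplicate tests above the threshold derived from the earlier primary screen, cut at about 5.5% in these data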
hgDAF12 ag = hgDAF-12 agonism, confirmation assay. shares compounds with hgDAF12 agonist. HEK293 GAL4-hgDAF12 luciferase reporter, agonist mode; percent of butyrate response. activation, % at 6.8 µM. hit rate 80% among 3,300;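 active = mean activation over triplicate wells above the hit cutoff derived from the earlier primary screen, cut at about 11% in these data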
LXRb DAF12 ctr = counter-screen for DAF-12 agonists: agonists of human LXR-beta; AID 743051; activation, % at 6.8 µM; 3,300 tested, under 10 active; HEK293 Gal4-LXR luciferase reporter, 24 h; shares compounds with hgDAF12 agonist;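 active = mean activation of the triplicate above a set limit carried over from the primary screen, none filed active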
Hits are given with their value; 0 = inactive; - = no result given.

SMILES	DAX1 inh-1	ssDAF12 agonist	hcDAF-12 act	DAX1 inh-2	hgDAF12 agonist	LXRb hcDAF ctr	hcDAF12 conf	hgDAF12 ag	LXRb DAF12 ctr
COC(=O)[C@]12C[C@H](CC(=O)NCC3CCCCC3)C(=O)N(Cc3ccccc3)C1=C[C@H](C1CCCC1)O[C@@H]2C	0	0	0	-	0	-	-	-	-
COc1cccc2nc3cc(C)c(C)cc3nc12	0	0	7.5	0	18	0	12	18	0
C[C@H](CO)N1C[C@H](C)[C@@H](CN(C)C(=O)Nc2ccnc(N3CCOCC3)c2)OCc2cn(nn2)CCCC1=O	0	0	0	-	0	-	-	-	-
COCc1nnc(NC(=O)COc2ccc3c(c2)OCO3)s1	0	0	0	0	0	-	-	-	-
O=C(NCCN1CCc2ccccc2C1)C1CCN(S(=O)(=O)N2CCC3(CC2)OCCO3)CC1	0	0	7.5	0	0	0	0	-	-
S=C(NCCc1ccccc1)N1CCN(C(=S)NCCc2ccccc2)CC1	0	0	0	0	0	-	-	-	-
O=C(N/N=C/c1ccncc1)C1C2CCCCCCC21 (stereo not drawn)	0	0	0	0	0	-	-	-	-
COC(=O)c1nn(-c2ccc(-c3ccccc3)cc2)cc1O	0	0	8.3	0	14	0	8.2	18	0
C/C(=N\Nc1nncc2ccccc12)c1ccc(O)cc1	0	0	7.0	0	16	0	0	0	0
CN(C)S(=O)(=O)c1ccc(C(=O)NCC(=O)Nc2ccc(F)c(F)c2)cc1	0	0	6.8	0	0	0	0	-	-
c1ccc(SCc2nc3ccccc3s2)nc1	0	4.5	15	0	14	0	7.8	16	0
CCOc1ccc(-c2ccc(SCC(=O)NC3CCCCC3)nn2)cc1	0	0	0	0	0	-	-	-	-
Cc1cccc(NC(=S)c2nc3ccccc3s2)c1	0	2.1	8.8	0	13	0	9.9	16	0
CC(=NC1CCCCC1)C1=C(O)c2ccccc2C1=O	4.2	0	8.1	0	16	0	5.8	15	0
CC(=O)Nc1ccc(N/C=C(\C=O)c2nc3ccccc3o2)cc1	0	1.0	6.7	0	0	0	6.7	-	-
Cc1ccc(/C=C/C(=O)OCC(=O)N(C)c2c(N)n(Cc3ccccc3)c(=O)[nH]c2=O)o1	0	0	0	0	0	-	-	-	-
CCOc1cccc(NC(=O)/C(C#N)=C\c2cn(CC(=O)O)c3ccccc23)c1	0	0	6.7	0	0	0	0	-	-
CC(C)(C)OC(=O)C1[C@H](O)C=CC[C@H]1S(=O)c1ccccc1 (stereo partly drawn)	-	0	0	-	0	-	-	-	-
CCCCNC(=O)CN1C(=O)NC2(CCOc3ccccc32)C1=O (stereo not drawn)	0	0	0	0	0	-	-	-	-
COC(=O)[C@]1(CNC(C)=O)CC(=O)N(C)[C@@H]1c1ccccc1	0	0	0	-	0	-	-	-	-
Cc1ccc(/C(N)=N/OC(=O)c2ccco2)cc1	4.2	1.2	7.8	0	14	0	0	19	0
Cc1cccc(NC(=O)Nc2ccc(F)cc2)n1	0	0	0	0	0	-	-	-	-
CCCCNc1cnn(-c2ccccc2)c(=O)c1Cl	0	0	0	0	0	-	-	-	-
Cc1sc(NC(=O)c2ccc(Br)s2)c(C(N)=O)c1C	0	0	8.8	0	19	0	12	18	0
Nc1c(C(=O)Nc2ccccc2)nnn1-c1ccc2c(c1)OCCO2	0	1.8	8.8	0	14	0	8.1	16	0
SMILES	DAX1 inh-1	ssDAF12 agonist	hcDAF-12 act	DAX1 inh-2	hgDAF12 agonist	LXRb hcDAF ctr	hcDAF12 conf	hgDAF12 ag	LXRb DAF12 ctr
COc1ccccc1C(=O)Nc1nnc(-c2ccccc2)s1	0	1.2	6.8	0	0	0	8.5	-	-
COc1ccccc1C(=O)NNC(=O)c1ccccc1	0	1.0	10	6.0	0	0	11	-	-
O=C(NCCc1ccccc1)c1ccccc1F	3.8	0	6.7	0	15	0	0	14	0
Cc1cc2nc(-c3ccc(SCC(=O)Nc4ccc5c(c4)OCCO5)nc3)[nH]c2cc1C	0	0	7.3	0	15	0	0	15	0
Nc1c(C(=O)N2CCOCC2)sc2nc3c(cc12)CCCC3	0	0	6.9	0	14	0	7.1	0	0
Cc1cccc(/C(N)=N/OC(=O)c2ccco2)c1	3.7	1.4	6.6	0	18	0	0	19	0
C(=N\Nc1nccc(-c2cccnc2)n1)/c1ccccc1	0	0	0	-	0	-	-	-	-
CCOC(=O)CNC(=O)CSc1nc(C)cc(C)c1C#N	0	0	0	0	0	-	-	-	-
Cc1cc(OCc2nc3ccccc3s2)ccc1N	0	2.0	13	0	14	0	14	19	0
C=CCOC(=O)N1CCN(C(=O)c2ccc3nc(C)n(C4CCCC4)c3c2)CC1	0	0	0	-	0	-	-	-	-
O=S(=O)(CC1NCc2ccccc21)NC1CCCC1 (stereo not drawn)	0	0	0	-	0	-	-	-	-
CC1(C(=O)Nc2cccc(Oc3ccccc3)c2)CCN1Cc1cc2ccccc2o1 (stereo not drawn)	0	0	0	-	0	-	-	-	-
Cc1ccc(OCc2cc(C(=O)N(C)CCc3ccccn3)no2)cc1C	0	0	7.3	0	0	0	0	-	-
Cn1c(SCc2ccccc2F)nc2cccnc21	0	0	8.0	0	14	0	5.7	18	0
COC(=O)[C@]12C[C@H](CC(=O)NCc3cccs3)C(=O)N(Cc3ccc4c(c3)OCO4)C1=C[C@H](C(C)C)O[C@@H]2C1CC1	0	0	0	-	0	-	-	-	-
O=C(/C=C/c1ccco1)N1CCCC(c2ccccc2)C1 (stereo not drawn)	0	0	0	0	0	-	-	-	-
Oc1c(Br)cc(Br)c2cccnc12	0	0	0	0	0	-	-	-	-
N#CCOc1nc(N2CCCC2)nc(N2CCCC2)n1	0	0	0	0	0	-	-	-	-
Cc1cccc(Nc2nc(-c3ccc(F)c(C)c3)cs2)n1	0	1.2	9.0	5.4	14	0	7.7	17	0
COc1ccc(C(=O)Cc2ccccc2C(=O)O)cc1	0	0	0	0	0	-	-	-	-
CC[n+]1c(/C=C/c2ccc(OC)c(OC)c2)ccc2ccccc21	0	1.1	9.3	4.4	17	0	9.7	18	0
Cc1csc(-c2coc3cc(O)cc(C)c3c2=O)n1	0	1.6	13	0	0	0	11	-	-
Cc1noc(C(=O)Nc2ccc3c(c2)OCO3)c1Cl	0	0	6.7	0	0	0	0	-	-
Cc1cc(OCc2ccc(C(=O)NN=C3CCCC3)cc2)ccc1Cl	0	0	9.9	0	0	0	9.4	-	-
CC(C)N(C(=O)CSc1nc2ccccc2n1-c1ccccc1)C(C)C	0	0	0	0	0	-	-	-	-
